Like-named read-outs stand apart in the source and are kept apart here.
Tests used:
[1] = test system: T1, GRK3; conditions: concentration: 1 μM, replicates: in singlicate; n = 1
T1 construct: gene ADRBK2

[2] = test system: GRK4; conditions: concentration: 1 μM, replicates: in singlicate; n = 1
[3] = test system: GRK7; conditions: concentration: 1 μM, replicates: in singlicate; n = 1
[4] = test system: GSK3A; conditions: concentration: 1 μM, replicates: in singlicate; n = 1
[5] = test system: GSK3B; conditions: n = 1
[6] = test system: T2, HASPIN; conditions: concentration: 1 μM, replicates: in singlicate; n = 1
T2 construct: gene GSG2

[7] = test system: HCK; conditions: concentration: 1 μM, replicates: in singlicate; n = 1
[8] = test system: HIPK1; conditions: concentration: 1 μM, replicates: in singlicate; n = 1
[9] = test system: HIPK2; conditions: concentration: 1 μM, replicates: in singlicate; n = 1
[10] = test system: HIPK3; conditions: concentration: 1 μM, replicates: in singlicate; n = 1
[11] = concentration: 1 μM, replicates: in singlicate
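Also: KINOMEscan kinase panel screen.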

Row | SMILES | %Inh [1] | %Inh [2] | %Inh [3] | %Inh [4] | %Inh [5, 11] | %Inh [6] | %Inh [7] | %Inh [8] | %Inh [9] | %Inh [10] | %Inh ([5]; 1 µM)
1 | COc1ccc2cc(-c3nc(-c4ccccc4C(C)C)[nH]c3-c3ccncc3)ccc2c1 [SB-660566] | 34% | 0% | 0% | 2% | 17% | 0% | 0% | 0% | 0% | 25% | 
2 | COc1cccc(C2=C(Nc3cc(Cl)c(O)c(Cl)c3)C(=O)NC2=O)c1 [SB-390767] | 28% | 1% | 0% | 44% |  | 0% | 0% | 0% | 0% | 20% | 33%
3 | CCc1ccc(-c2ccc3c(c2)-c2n[nH]cc2S(=O)(=O)N3C)cc1 | 0% | 0% | 0% | 35% | 0% | 4% | 16% | 0% | 0% | 0% | 
4 | Cc1ccc(NC(=O)Nc2ccccc2)cc1-c1ccc(C(=O)Nc2ccncc2)cc1 [GSK1398471] | 0% | 0% | 0% | 12% | 11% | 1% | 0% | 0% | 0% | 13% | 
5 | Fc1ccc(-c2nc3n(c2-c2ccncc2)CCS3)cc1 [GI98581] | 21% | 0% | 0% | 14% | 19% | 13% | 0% | 0% | 0% | 0% | 
